Results on 40 compounds are retold here after PubChem BioAssay (EPA / NIEHS).

Activity calls are given as the source filed them. Rule for the calls: active = hit-call score of the fitted dose curve at least 0.9, where 1 is the maximum; inactive = score below 0.9.

Read-out in the experiment: Cytochrome P450 (CYP24A1), CYP24A1 (gene 1591)
The experiment is described as follows: LTEA_HepaRG_CYP24A1: Life Technologies and Expression Analysis (LTEA) Assay for Cytochrome P450 (CYP24A1) using HepaRG (AID 2283478). Conditions: mRNA level, 48 h; actives raise or lower the signal. How it is done:
LTEA_HepaRG is a cell based, multiplexed-readout assay that uses HepaRG, a human liver cell line, with measurements taken at 48 hours after chemical dosing on a 96-well plate.LTEA_HepaRG_CYP24A1 is one of 102 assay component(s) measured in the LTEA HepaRG cell culture assay. It is a marker of NR mediated metabolism.Data from the assay component LTEA_HepaRG_CYP24A1 was analyzed into 1 endpoint. This assay endpoint, LTEA_HepaRG_CYP24A1, was analyzed with bidirectional fitting relative to DMSO as the negative control and baseline of activity. Using a type of inducible reporter, measures of mRNA induction for gain or loss-of-signal activity can be used to understand regulation of transcription factor activity. To generalize the intended target to other relatable targets, this assay endpoint is annotated to the cyp intended target family, where the subfamily is xenobiotic metabolism.
A total of 1060 chemcials from the ToxCast library were tested in eight-point concentration-response experiments. Cell culture and cytotoxicity assays were conducted at Thermo Fisher Scientific's Custom Services facility (Madison, WI). A single lot of human HepaRG cells (Thermo Fisher Scientific, Frederick, MD) was used for the cell culture experiments. 96-well format collagen type I coated plates of human HepaRG cells were prepared using established methods. Briefly, cryopreserved HepaRG cells were thawed, plated at a density of approximately 100,000 cells/well in HepaRG Thaw, Plate, and General Purpose media (HPRG770, Thermo Fisher Scientific), and incubated for 48 hours. 0.5% DMSO was selected as vehicle control to balance the requisite need of DMSO in HepaRG cultures to maintain differentiation (for example, baseline metabolism, proportions of hepatocytes vs. cholangiocytes), while enabling further hepatic receptor pathway activation (for example, PXR and CAR) in response to chemical exposure. 48 hours after plating, the culture medium was replaced with HepaRG Serum-Free Incudtion Media. Cells were exposed to each test chemical in duplicate and maintained in CO2 incubators for another 48 hours. Chemical plates were thawed to room temperature and 200x concentrations of treatment groups were prepared. 8-point conentration-reponse curves were made with the highest exposure at 100 uM, followed by half-log dilutions, all in 0.5% DMSO. Each test plate contained variouse controls, induction positive controls (1mM phenobarbital), cytotoxicity positive controls ([…] aflatoxin B1), vehicle controls (0.5% DMSO), and total lysis controls (0.5% DMSO). Cell morphology images were taken using an Essen IncuCyte FLR automated microscope, with six 96-well plates imaged in about 24 minutes. Images were captured and exported and JPEG files. Spent culture media was transfered to black-well plates for the LDH assay, and remaining media was sorted at -80 C for later use. Cells were treated with RLT buffer and frozen until shipped for gene expression analysis. Total RNA was isolated from the cell suspension in 75 uL of Buffer RLT (Qiagen, Germantown, MD 20874) by Quintiles/Expression Analysis (Durham, NC) using a custom isolation procedure. Total RNA from each plate well was transferred to a preamplification plate. Fluidigm's 96.96 Dynamic ArrayTM (Fluidigm, Amsterdam, the Netherlands) technology was used for gene expression analyses by quantitative reverse transcription polymerase chain reaction (qRT-PCR, performed by Quintiles/Expression Analysis, Durham, NC)89. Standard TaqManTM Assays (Applied Biosystems/ThermoFisher Scientific, Foster City, CA) were used to assess the expression of 93 genes selected based on their selectivity and sensitivity to important hepatic receptors known to be modulated by environmental chemicals; importance in human hepatocyte functionality; and hepatotoxicity. […]
Consider `CCCOC(=O)c1cc(O)c(O)c(O)c1`, for which the outcome was inactive.
To `Cc1cn([C@H]2C[C@H](N=[N+]=[N-])[C@@H](CO)O2)c(=O)[nH]c1=O` belongs “inactive”; to `CCCCCCCCCCCCO`, “inactive”.
The entry for `O=CCCCC=O` is “inactive”; for `CN1C(=O)CC[C@H]1c1cccnc1` it is “inactive”; for `O=c1c(-c2ccc(O)cc2)coc2cc(O)cc(O)c12` it is “inactive”.
In the case of `Cc1occc1C(=O)Nc1ccc(C(=O)N2CCC(F)(F)/C(=C\C(=O)N3CCC(N4CCCCC4)CC3)c3ccccc32)cc1`, the call was inactive.
On to `O=C(O)Cn1c(=O)n(Cc2ccc(Br)cc2F)c(=O)c2ccc(Cl)cc21`, for which the compound was classed as inactive.
Take `Cc1cccc2ccccc12`: the outcome was inactive.
On to `COc1ccc2cc(S(=O)(=O)N[C@H](CC(=O)N[C@H](Cc3ccc(CN4[C@H](C)CCC[C@@H]4C)cc3)C(=O)N(C)C(C)C)c3ccc4c(c3)OCO4)ccc2c1`, for which the outcome was inactive.
For the compound `CC1(C)NC(=O)N(c2ccc([N+](=O)[O-])c(C(F)(F)F)c2)C1=O`, the compound was called inactive.
Turning to `NCc1cccc(C2CCN(C(=O)c3ccc(C#Cc4ccccc4F)o3)CC2)c1`, the call was inactive.
The entry for `CCOC(=O)O[C@H](C)OC(=O)c1ccc2c(c1)cc(C(=O)NC1CCN(C(C)C)CC1)n2Cc1cc(-c2ccc(Cl)s2)on1` is “inactive”; for `O=C(OCCCCCCOC(=O)c1ccccc1)c1ccccc1` it is “inactive”.
In the case of `O=C1c2ccccc2C(=O)N1CCc1noc(-c2ccc(CN3CCCCCC3)s2)n1`, the result was inactive.
For `CC1=CC(=O)/C(=C(/C)O)C(=O)O1`, the outcome was inactive.
Turning to `Cc1cc2c(cc1C(F)(F)F)N(C(=O)Nc1ccc(Oc3cccnc3C)nc1)CC2`, the compound was called inactive.
To `C[C@]12CC[C@@H]3c4ccc(O)cc4CC[C@H]3[C@@H]1CC[C@H]2O` belongs “inactive”; to `CCCCCCCCOc1ccc(C(=O)c2ccccc2)c(O)c1`, “inactive”.
On to `CCCCCc1ccc(N)cc1`, for which the outcome was inactive.
As for `CN(C)C(=O)C1(N2CCCCC2)CCN(CC[C@@]2(c3ccc(Cl)c(Cl)c3)CN(C(=O)c3ccccc3)CCO2)CC1`, the outcome was inactive.
With `Cc1c2ccccc2c(C)c2c1ccc1ccccc12`, the call was inactive.
For the compound `Cc1oc2c(NC(=O)c3c(Cl)cccc3Cl)cccc2c1C(C)(C)O`, the call was inactive.
With `Clc1cc(Cl)c2c(c1)N=C1CCCCCN1C2`, the outcome was inactive.
The entry for `CC(C)(c1cc(Br)c(O)c(Br)c1)c1cc(Br)c(O)c(Br)c1` is “inactive”.
For the compound `CN(C)c1ccc(C(=C2C=CC(=[N+](C)C)C=C2)c2ccc(N(C)C)cc2)cc1`, the outcome was inactive.
In the case of `CCCCCCCCCCCO`, the outcome was inactive.
In the case of `O=C1CCC(C2CCCCC2)CC1`, the call was inactive.
Regarding `Cc1ncc(CO)c(CO)c1O`, the compound was classed as inactive.
Regarding `CCN(CC)C(=O)c1cc(S(=O)(=O)Cc2ccccc2)c(N2CCC(c3ccccc3)CC2)cc1N(CC)CCN(C)C`, the result was inactive.
To `CCCCCCCCCC(=O)O` belongs “inactive”.
On to `c1ccc2ccccc2c1`, for which the outcome was inactive.
For the compound `CC[C@@H]1C[C@H](N(Cc2cc(C(F)(F)F)cc(C(F)(F)F)c2)C(C)=O)c2cc(C(F)(F)F)ccc2N1C(=O)OC(C)C`, the compound was called inactive.
For `COc1cc(C(=O)NC2CCN(C)CC2)ccc1Nc1ncc2c(n1)N(C1CCCC1)CC(F)(F)C(=O)N2C`, the compound was classed as inactive.
The entry for `CCO[Si](CCCNC(N)=O)(OCC)OCC` is “inactive”; for `COc1cccc([C@H](O)C2CCN(CCc3ccc(F)cc3)CC2)c1OC` it is “inactive”; for `c1ccc(C[n+]2cccc3ccccc32)cc1` it is “inactive”.
As to `CCCC(=O)OCCC(C)C`, the result was inactive.
With `CCCCCCCCCCCC[N+](C)(C)C`, the compound was classed as inactive.
Consider `NC(=O)c1nc(-c2cccc(-c3cc(F)ccc3OCC(F)(F)C(F)(F)F)c2)n[nH]1`, for which the outcome was inactive.
